Source: PubChem BioAssay
Unmarked numbers belong to inactive results. Active and inactive are the calls of the source.

system: not listed separately; test: viability profiling in MM1S myeloma cells – cell-based, resazurin fluorescence, basal, 24 h, PK04 Diversity Set, profiling panel (AID 1174); settings: higher = more signal, called active from +8 up or from −8 down;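 further: MM1S multiple myeloma cell line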
Further: test concentration not given here.

Which z-score does the source give for `COC(=O)[C@@]1(Cc2ccc(OC)cc2)[C@H]2c3cc(C(=O)N(C)C)n(Cc4ccc(C)c(F)c4F)c3C[C@H]2CN1C(=O)c1ccccc1` here?
Its z-score is 0.468.

With `[N-]=[N+]=NCc1ccccc1C[C@]1(C(=O)N2CCCCC2)N=C(c2ccc(OCCCO)cc2)O[C@H]1c1ccccc1CN=[N+]=[N-]` as the molecule, how does the z-score read?
The z-score was -1.32.

With `CC(C)[Si](OCC[C@H]1O[C@]2(C(=O)N(Cc3ccccc3)c3ccccc32)[C@@H](C)[C@@H]1[Si](C)(C)O)(C(C)C)C(C)C` as the molecule, how does the z-score read?
Its z-score is 0.115.

Which z-score does the source give for `C=CCC(OC(C)=O)[C@@H]1[C@@H](N(Cc2ccc(-c3cccc(C(F)(F)F)c3)o2)C(=O)Cc2ccc(F)cc2)c2cc(OCCCO)ccc2N1C(=O)c1ccc(-c2ccccc2)cc1` (stereo partly drawn) here?
The z-score was 0.314.

Which z-score does the source give for `C=C[C@H](OC)[C@@H](OC(=O)Nc1ccc(SC)cc1)c1ccc(O)c(F)c1` here?
The z-score was 0.0545.

With `O=C1O[C@H](c2ccccc2)[C@H](c2ccccc2)N2[C@H]1[C@@H](C(=O)NC[C@H](O)c1ccccc1)[C@]1(C(=O)Nc3ccc(C#CC4(O)CCCCCC4)cc31)[C@H]2c1ccc(OCCO)cc1` as the molecule, how does the z-score read?
The z-score was -0.15.

With `CC(C)C[C@@H]1NC(=O)[C@H](CC(C)C)NC(=O)[C@@]23C(=O)N[C@@H](Cc4ccccc4)C2[C@H](C)[C@@]2(C)O[C@H]2C3/C=C/CC/C=C/CNC1=O` (stereo partly drawn) as the molecule, how does the z-score read?
Its z-score is 0.229.

Which z-score does the source give for `O=C1NC(=O)C2C1C=CC(C(O)C=Cc1ccc([N+](=O)[O-])cc1)N2Nc1ccccn1` (stereo not drawn) here?
The z-score was -0.373.

For `NC(=O)NCC#Cc1ccc2c(c1)[C@]1(C(=O)N2)[C@H](C(N)=O)[C@H]2C(=O)O[C@H](c3ccccc3)[C@H](c3ccccc3)N2[C@@H]1c1ccccc1OCCO`, which z-score is on record?
Its z-score is 0.369.

With `CCOC(=O)C[C@H]1[C@H](OC(=O)c2cc3ccccc3oc2=O)[C@@H](NC(=O)C2CCCCC2)c2cc(OCCCO)ccc2N1C(=O)c1ccc2ccccc2n1` as the molecule, how does the z-score read?
The z-score was 0.201.

With `COc1cc2c(cc1OC)CN(C(=O)[C@H]1[C@@H]3C(=O)O[C@@H](c4ccccc4)[C@@H](c4ccccc4)N3[C@@H](c3ccc(O)cc3)[C@]13C(=O)Nc1ccc(C#CC4(O)CCCCCC4)cc13)CC2` as the molecule, how does the z-score read?
Its z-score is -0.4.

For `O=C1OCCC/C=C\[C@H]2OC34C=CCN(CCN5CCOCC5)C(=O)[C@H]3N(CCCCCO)C(=O)[C@@H]4C12` (stereo partly drawn), which z-score is on record?
Its z-score is -0.193.

Which z-score does the source give for `C[N+](C)(C)CCCCNC(=O)[C@H]1C[C@H]2C(=O)NCC(=O)N2[C@H]1c1cccc(OCCO)c1` here?
The z-score was -0.935.

Which z-score does the source give for `O=C1C[C@@](C(=O)NC2CC2)(c2ccc([N+](=O)[O-])cc2)[C@@H](c2ccc(CO)cc2I)N1CC12CC3CC(CC(C3)C1)C2` here?
Its z-score is -6.88.

With `C=C(CCCC)/C(=C/C[C@@H](OC(=O)c1ccncc1)c1cccc(OCCO)c1)c1cc(C(=O)OC)ccc1OC` as the molecule, how does the z-score read?
The z-score was -0.73.

For `Cc1ccc(S[C@]2(C(=O)NCCCN(C)C)CC(=O)N(Cc3ccccc3)[C@@H]2c2ccc(CO)cc2I)cc1`, which z-score is on record?
Its z-score is -2.94.

With `O=C1O[C@H](c2ccccc2)[C@H](c2ccccc2)N2[C@H]1[C@@H](C(=O)Nc1nc3ccccc3s1)[C@]1(C(=O)Nc3ccc(C#CC4(O)CCCCCC4)cc31)[C@H]2c1ccc(O)cc1` as the molecule, how does the z-score read?
Its z-score is -1.55.

With `O=C(NCc1ccccc1)[C@@]1(Cc2ccccc2)COC(c2ccc(OCCCO)cc2)=N1` as the molecule, how does the z-score read?
The z-score was -6.53.

For `C=C(CCCC)/C(=C/C[C@@H](OC(=O)c1ccncc1)c1ccc(CO)o1)c1cnc2ccccc2c1`, which z-score is on record?
The z-score was 0.82.

Which z-score does the source give for `O=C1C2C=CC(C(O)C#Cc3ccccc3)N(Nc3ccccc3)C2C(=O)N1c1ccccc1` (stereo not drawn) here?
Its z-score is -0.279.

Which z-score does the source give for `CCCC=C(CCC)[C@@H](NC(=O)c1ccc(C(F)(F)F)cc1)c1ccccc1` here?
The z-score was -0.507.

For `COc1ccc(NN2C(C(O)c3cc(OC)c(OC)c(OC)c3)C=CC3C(=O)N(C4CCCCC4)C(=O)C32)cc1` (stereo not drawn), which z-score is on record?
Its z-score is -0.946.

With `C#CCCCON=C1C[C@@H](O)[C@@H](O)[C@@H]2[C@@H]3C(=O)N(Cc4ccc5c(c4)OCO5)C(=O)[C@@H]3CC[C@@H]12` as the molecule, how does the z-score read?
Its z-score is 0.241.

For `COC(=O)C1=CC(c2ccc(CO)cc2)=CC(c2cccs2)N(Cc2cccc(OC(F)(F)F)c2)C=C1C(=O)OC` (stereo not drawn), which z-score is on record?
The z-score was -1.67.

For `O=C1O[C@H](c2ccccc2)[C@H](c2ccccc2)N2[C@H]1[C@@H](C(=O)NC[C@H](O)c1ccccc1)[C@]1(C(=O)Nc3ccc(C#CC4=CCCCC4)cc31)[C@H]2c1ccc(OCCO)cc1`, which z-score is on record?
Its z-score is -2.

For `CC[C@H]1C2=C3C(CC[C@H]4C(OC)OC[C@](C)([C@@H]34)N(C(=O)OC(C)(C)C)C2)C(CO)C1CO` (stereo partly drawn), which z-score is on record?
The z-score was -0.713.

biological target: Dihydroorotate dehydrogenase (quinone), mitochondrial (Plasmodium falciparum (isolate 3D7)) (UniProt Q08210); test: inhibition of P. falciparum DHODH – biochemical, C-terminal His tag, absorbance 600 nm, primary screen (AID 1175); settings: PfDHODH enzyme, DCIP absorbance 600 nm; higher = more signal, called active from +8 up or from −8 down;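 further: recombinant parasite enzyme with a five histidine tag at its C terminus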
Sequence (Q08210 whole entry, looked up): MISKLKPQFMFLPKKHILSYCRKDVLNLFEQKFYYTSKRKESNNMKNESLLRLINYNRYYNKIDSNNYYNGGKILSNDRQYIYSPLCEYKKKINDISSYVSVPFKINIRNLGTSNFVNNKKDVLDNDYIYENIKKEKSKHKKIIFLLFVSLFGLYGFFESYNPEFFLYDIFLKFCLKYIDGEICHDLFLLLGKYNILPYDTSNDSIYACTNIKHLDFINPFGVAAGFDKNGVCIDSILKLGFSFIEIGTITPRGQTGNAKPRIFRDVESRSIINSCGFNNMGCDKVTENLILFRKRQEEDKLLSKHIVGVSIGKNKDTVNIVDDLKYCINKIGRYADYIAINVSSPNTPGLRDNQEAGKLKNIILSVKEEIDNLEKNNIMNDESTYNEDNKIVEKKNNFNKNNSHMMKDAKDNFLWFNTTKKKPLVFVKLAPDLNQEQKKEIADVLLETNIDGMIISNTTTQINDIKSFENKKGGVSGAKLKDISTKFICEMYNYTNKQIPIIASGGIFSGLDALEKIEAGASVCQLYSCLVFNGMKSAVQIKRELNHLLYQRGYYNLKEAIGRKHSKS

Which composite z-score does the source give for `COC(=O)Cn1c(C(=O)N2CCCC2)cc2c1C[C@H]1CN(C(=O)c3ccccc3)[C@@](Cc3ccccc3)(C(=O)OC)[C@@H]21` here?
The composite z-score was 0.0393.

With `O=C1C[C@@](C(=O)NCCN2CCOCC2)(c2ccc([N+](=O)[O-])cc2)[C@@H](c2ccc(CO)cc2)N1C1CCCCC1` as the molecule, how does the composite z-score read?
The composite z-score was 0.231.

With `CC(=O)NCCCC[C@@H]1NC(=O)[C@H]2C[C@@H](C(=O)NCCCCCCN(C)C)[C@@H](c3cccc(OCCO)c3)N2C1=O` as the molecule, how does the composite z-score read?
Its composite z-score is -0.0259.

For `CC(C)(C)OC(=O)CC[C@]1(C(=O)N2CCCCC2)N=C(c2ccc(OCCCO)cc2)O[C@H]1c1ccccc1`, which composite z-score is on record?
The composite z-score was -0.892.

Which composite z-score does the source give for `CC(=O)NCCCC[C@@H]1NC(=O)[C@H]2C[C@@H](C(=O)NCCCCCCN(C)C)[C@@H](c3ccc(O)cc3)N2C1=O` here?
Its composite z-score is -0.231.

For `O=C1C2C=CC(C(O)Cc3ccccc3)N(Nc3ccc([N+](=O)[O-])cc3)C2C(=O)N1c1ccccc1` (stereo not drawn), which composite z-score is on record?
Its composite z-score is -0.75.

With `C=C(COC)C(=O)CC[C@H](OC(=O)c1ccccc1-c1ccccc1C(=O)O)c1cccc(OCCO)c1` as the molecule, how does the composite z-score read?
The composite z-score was -6.66.

Which composite z-score does the source give for `C=CC[C@@]1(C(=O)NCC(O)CO)N=C(c2ccc(OCCCO)cc2)O[C@@H]1c1ccccc1CN=[N+]=[N-]` (stereo partly drawn) here?
The composite z-score was 0.592.

Which composite z-score does the source give for `O=C(CS)NCCCCCCNC(=O)[C@@H]1C[C@@H]2C(=O)N[C@@H](Cc3ccccc3)C(=O)N2[C@@H]1c1ccc(O)cc1` here?
The composite z-score was 0.224.

For `C=CC[C@]1(C(=O)N2CCCCC2)N=C(c2ccc(OCCCO)cc2)O[C@H]1c1ccccc1N=[N+]=[N-]`, which composite z-score is on record?
Its composite z-score is 2.06.

With `COC(=O)[C@@]1(Cc2ccc(OC)cc2)[C@H]2c3cc(C(=O)N(C)C)n(Cc4ccc(C)c(F)c4F)c3C[C@H]2CN1C(=O)c1ccccc1` as the molecule, how does the composite z-score read?
Its composite z-score is 0.164.

With `[N-]=[N+]=NCc1ccccc1C[C@]1(C(=O)N2CCCCC2)N=C(c2ccc(OCCCO)cc2)O[C@H]1c1ccccc1CN=[N+]=[N-]` as the molecule, how does the composite z-score read?
The composite z-score was -0.266.

For `CC(C)[Si](OCC[C@H]1O[C@]2(C(=O)N(Cc3ccccc3)c3ccccc32)[C@@H](C)[C@@H]1[Si](C)(C)O)(C(C)C)C(C)C`, which composite z-score is on record?
The composite z-score was 0.766.

Which composite z-score does the source give for `C=CCC(OC(C)=O)[C@@H]1[C@@H](N(Cc2ccc(-c3cccc(C(F)(F)F)c3)o2)C(=O)Cc2ccc(F)cc2)c2cc(OCCCO)ccc2N1C(=O)c1ccc(-c2ccccc2)cc1` (stereo partly drawn) here?
The composite z-score was -0.262.

Which composite z-score does the source give for `C=C[C@H](OC)[C@@H](OC(=O)Nc1ccc(SC)cc1)c1ccc(O)c(F)c1` here?
Its composite z-score is -2.05.

Which composite z-score does the source give for `O=C1O[C@H](c2ccccc2)[C@H](c2ccccc2)N2[C@H]1[C@@H](C(=O)NC[C@H](O)c1ccccc1)[C@]1(C(=O)Nc3ccc(C#CC4(O)CCCCCC4)cc31)[C@H]2c1ccc(OCCO)cc1` here?
Its composite z-score is -1.82.

With `CC(C)C[C@@H]1NC(=O)[C@H](CC(C)C)NC(=O)[C@@]23C(=O)N[C@@H](Cc4ccccc4)C2[C@H](C)[C@@]2(C)O[C@H]2C3/C=C/CC/C=C/CNC1=O` (stereo partly drawn) as the molecule, how does the composite z-score read?
The composite z-score was -0.744.

With `O=C1NC(=O)C2C1C=CC(C(O)C=Cc1ccc([N+](=O)[O-])cc1)N2Nc1ccccn1` (stereo not drawn) as the molecule, how does the composite z-score read?
Its composite z-score is 0.643.

Which composite z-score does the source give for `NC(=O)NCC#Cc1ccc2c(c1)[C@]1(C(=O)N2)[C@H](C(N)=O)[C@H]2C(=O)O[C@H](c3ccccc3)[C@H](c3ccccc3)N2[C@@H]1c1ccccc1OCCO` here?
Its composite z-score is -0.793.

Which composite z-score does the source give for `CCOC(=O)C[C@H]1[C@H](OC(=O)c2cc3ccccc3oc2=O)[C@@H](NC(=O)C2CCCCC2)c2cc(OCCCO)ccc2N1C(=O)c1ccc2ccccc2n1` here?
Its composite z-score is 0.884.

For `COc1cc2c(cc1OC)CN(C(=O)[C@H]1[C@@H]3C(=O)O[C@@H](c4ccccc4)[C@@H](c4ccccc4)N3[C@@H](c3ccc(O)cc3)[C@]13C(=O)Nc1ccc(C#CC4(O)CCCCCC4)cc13)CC2`, which composite z-score is on record?
Its composite z-score is -0.543.

With `O=C1OCCC/C=C\[C@H]2OC34C=CCN(CCN5CCOCC5)C(=O)[C@H]3N(CCCCCO)C(=O)[C@@H]4C12` (stereo partly drawn) as the molecule, how does the composite z-score read?
The composite z-score was 0.286.

With `C[N+](C)(C)CCCCNC(=O)[C@H]1C[C@H]2C(=O)NCC(=O)N2[C@H]1c1cccc(OCCO)c1` as the molecule, how does the composite z-score read?
Its composite z-score is -29.2 (active).

For `O=C1C[C@@](C(=O)NC2CC2)(c2ccc([N+](=O)[O-])cc2)[C@@H](c2ccc(CO)cc2I)N1CC12CC3CC(CC(C3)C1)C2`, which composite z-score is on record?
Its composite z-score is 1.59.

Which composite z-score does the source give for `C=C(CCCC)/C(=C/C[C@@H](OC(=O)c1ccncc1)c1cccc(OCCO)c1)c1cc(C(=O)OC)ccc1OC` here?
The composite z-score was -0.757.

Which composite z-score does the source give for `Cc1ccc(S[C@]2(C(=O)NCCCN(C)C)CC(=O)N(Cc3ccccc3)[C@@H]2c2ccc(CO)cc2I)cc1` here?
The composite z-score was -1.38.

With `O=C1O[C@H](c2ccccc2)[C@H](c2ccccc2)N2[C@H]1[C@@H](C(=O)Nc1nc3ccccc3s1)[C@]1(C(=O)Nc3ccc(C#CC4(O)CCCCCC4)cc31)[C@H]2c1ccc(O)cc1` as the molecule, how does the composite z-score read?
Its composite z-score is 0.0022.
